This is part of a sample that, as a whole, favours compounds with a hit. Of some 83,000 tested, about 20% had one in any assay.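 Each cell line was grown in a 96-well plate and treated with one concentration of compound for 48 hours. Values below 10 were considered active.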 Values without a mark were called inactive. The source made the active and inactive calls.
How the values were obtained:
Assay in all cases: NCI-60 one-dose screen, 48 h (100 = growth as untreated, 0 = no growth, -100 = all killed)
Conditions in all cases: 10 µM unless noted
NCI-H23 lung = system: NCI-H23 lung
NCI-H226 lung = system: NCI-H226 lung
NCI-H322M lung = system: NCI-H322M lung
HOP-62 NSCLC = system: HOP-62 NSCLC
NCI-H460 lung = system: NCI-H460 lung
786-0 renal = system: 786-0 renal
MDA-MB-231 breast = system: MDA-MB-231 breast
SF-268 CNS = system: SF-268 CNS
SF-539 CNS = system: SF-539 CNS
U251 CNS = system: U251 CNS
UACC-62 melanoma = system: UACC-62 melanoma
SK-MEL-28 melanoma = system: SK-MEL-28 melanoma
SN12C renal = system: SN12C renal
UO-31 renal = system: UO-31 renal
OVCAR-8 ovarian = system: OVCAR-8 ovarian
OVCAR-3 ovarian = system: OVCAR-3 ovarian
MDA-MB-435 melanoma = system: MDA-MB-435 melanoma
SW-620 colon = system: SW-620 colon
MCF7 breast = system: MCF7 breast
KM12 colon = system: KM12 colon

SMILES | growth (NCI-H23 lung) | growth (NCI-H226 lung) | growth (NCI-H322M lung) | growth (HOP-62 NSCLC) | growth (NCI-H460 lung) | growth (786-0 renal) | growth (MDA-MB-231 breast) | growth (SF-268 CNS) | growth (SF-539 CNS) | growth (U251 CNS) | growth (UACC-62 melanoma) | growth (SK-MEL-28 melanoma) | growth (SN12C renal) | growth (UO-31 renal) | growth (OVCAR-8 ovarian) | growth (OVCAR-3 ovarian) | growth (MDA-MB-435 melanoma) | growth (SW-620 colon) | growth (MCF7 breast) | growth (KM12 colon)
CO[C@@H](c1ccccc1Cl)[C@H](C)OC(N)=O | 93.7% | 96.4% | 95.1% | 96.1% | 105% | 98.7% | 102% | 97.4% | 96.6% | 94.1% | 93.1% | 102% | 106% | 85.7% | 103% | 111% | 97.8% | 100% | 102% | 109%
Fc1ccc(C2=NN(c3ccccc3)C(c3sc(N(CCCl)CCCl)nc3Cl)C2)cc1 (centres undefined) | 85.4% | 74.1% | 82.3% | 78% | 90.7% | 92.2% | 69% | 86.5% | 101% | 85.9% | 59.8% | 111% | 86.9% | 67.6% | 87.5% | 91.7% | 93.9% | 84.4% | 72.2% | 81.1%
CC(C)(C)N(Cc1ccccc1)N=O | 102% | 91.7% | 101% | 99.4% | 107% | 99% | 91.9% | 108% | 99% | 99.3% | 103% | 106% | 91.9% | 96.7% | 95.7% | 118% | 102% | 101% | 97.7% | 104%
CC1(C)N=C(N)N=C(N)N1c1ccc(CCCCc2ccc(Cl)cc2S(=O)(=O)F)c(Cl)c1 | 25.6% | 30.6% | 34.2% | 33.4% | 8.45% (active) | 20.4% | 27.4% | 25.2% | 19.6% | 15.3% | 22.5% | 37.8% | 23.4% | 60.7% | 15.2% | 25.2% | 19.6% | 11.9% | 13.3% | 15.7%
CCCCn1cc(C(=O)/C(C#N)=C/c2cc3ccccc3nc2Cl)c2cc(OC)ccc21 | 92.8% | 84.3% | 98% | 86.1% | 101% | 97% | 87.8% | 83.1% | 89% | 83.2% | 81.4% | 107% | 79.2% | 61.6% | 75.1% | 78.6% | 101% | 44.7% | 72% | 94.5%
CC(C)(NC(=O)c1nn(CCCCCF)c2ccccc12)c1ccccc1 | 101% | 80.2% | 105% | 94.2% | 102% | 89.3% | 98.1% | 96% | 100% | 84.4% | 75.4% | 111% | 101% | 76.3% | 83.5% | 105% | 103% | 102% | 98.3% | 107%
O=C(O)c1nn(Cc2ccc(Cl)cc2)c2ccccc12 | 105% | 101% | 127% | 108% | 105% | 108% | 107% | 109% | 102% | 100% | 102% | 119% | 93.7% | 95.7% | 92.7% | 132% | 116% | 105% | 99.7% | 109%
C[CH2][Sn]([CH2]C)([CH2]C)[NH]S(=O)(=O)c1ccc(C)cc1 | 96.4% | 116% | 111% | 121% | 107% | 109% | 107% | 108% | – | 99.5% | 100% | 111% | 106% | 86.9% | 104% | 113% | 102% | 101% | 103% | 105%

Reference: PubChem BioAssay (NCI)
